Measured values as given in PubChem BioAssay AID1628 (Sanford-Burnham Center for Chemical Genomics, 2009).
Among all 190,000 compounds or so, about 930 (0.49%) were called active.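 How the source made its calls: active means z-score of insulin promoter reporter brightness in nuclei below -3 at 5 µM, with at least 500 cells counted; inconclusive means wells with under 500 cells, flagged as toxic or sparse; inactive means the rest.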 Some of the results follow. Results with a measured potency or affinity are listed apart.

Assay: insulin promoter down-regulators in MIN6 cells, imaging, high-content screening, mouse beta cells (AID 1628)
Conditions: MIN6 insulin promoter GFP reporter, at 5 µM, stronger effect = lower value

z-score, inactive:
Cc1cc(-c2nc3ncccc3o2)ccc1N 1.34, Cc1ccc(NS(=O)(=O)c2cc([N+](=O)[O-])ccc2N/N=C/c2sc(N3CCOCC3)nc2-c2ccccc2)c(C)c1 11, CCCOc1cc(N(CC)CC)ccc1/C=C(/C#N)c1nc2ccc(C)cc2[nH]1 15.5, CCc1ccccc1NC1=CC(=O)CC(C)(C)C1 1.6, N#Cc1c(NC(=O)CCCN2C(=O)c3ccccc3C2=O)oc(-c2ccccc2)c1-c1ccccc1 -0.48, O=C(Nc1cccnc1)c1ccc(S(=O)(=O)c2ccc(Cl)cc2)cc1 1.01, Cc1c(C(c2ccc([N+](=O)[O-])cc2)c2c(C)n(C)n(-c3ccccc3)c2=O)c(=O)n(-c2ccccc2)n1C 4.14, COc1ccc(NC(=O)c2sc3nc(-c4cccnc4)ccc3c2N)cc1 6.04, CC1CCCC(C)N1C(=O)CSc1nnc(-c2cccs2)o1 (stereo not given) 3.46, O=C(CNC(=O)c1ccco1)OCC(=O)c1ccccc1 4.35, CC(=O)n1c(C=Nc2ccccc2)c(O)c2ccccc21 3.61, CCCCCOC(=O)Cn1c(N2CCCCCC2)nc2c1c(=O)[nH]c(=O)n2C -0.48, CCOc1cccc(-c2nn3c(-c4cc(C)[nH]n4)nnc3s2)c1 1.99, Cc1cccn2c(=O)c(/C=C3\SC(=S)NC3=O)c(NCCCN3CCOCC3)nc12 5.45, Cc1ccc(-c2nnc(Cc3ccc([N+](=O)[O-])cc3)o2)cc1 2.29, CCCC1C2CN(C(C)C)CC=C2C(C#N)=C(N)C1(C#N)C#N (stereo not given) 16.1, N#C/C(=C/c1ccc(N2CCCCCC2)o1)c1cccc(F)c1 15.9, O=C(Nc1ccon1)c1cccc(S(=O)(=O)N2CCCCC2)c1 3.46, Cc1csc(NC(=O)c2sc3nc(-c4cccs4)ccc3c2N)n1 4.58, O=[N+]([O-])c1ccc(N/N=C/c2c[nH]c3ccccc23)cc1 3.11, CCCCn1c(O)c(/C=C/C=C/C=Nc2ccccc2)sc1=S 4.72, Nc1c(C(=O)c2cccs2)sc2nsc(SCCN3CCCCC3)c12 8.75, CCOC(=O)CNC(=O)c1cn(C)c(=O)c2cc(OC)c(OC)cc12 3.18, O=C(/C=C/c1ccccc1)NCC(=O)N/N=C/c1ccccc1[N+](=O)[O-] 3.03, CCNc1c(N)c(=O)oc2ccccc12 -0.02, CCCN(CCC)S(=O)(=O)c1ccc(C(=O)OCCN2C(=O)c3cccc4c(N5CCOCC5)ccc(c34)C2=O)cc1 6.18, Nc1c(C(=O)C2CC2)sc2nc(-c3ccccc3)cc(C(F)(F)F)c12 11.2, Cc1noc(C)c1S(=O)(=O)N1CCC(C(=O)N2CCN(C3CCCC3)CC2)CC1 3.05, CC(C)(C)S(=O)(=O)c1ccccc1C(=O)O -1.55, CC(=O)c1c(N2CCOCC2)[nH]c(-c2ccccc2)nc1=S 7.72, COc1ccc(Nc2c(-c3ccco3)nc3ccc(C)cn23)cc1 5.18, COc1ccc(CNc2cc(NCCCO)c([N+](=O)[O-])c3nonc23)cc1 2.28, CC(=O)c1cccc(NC(=O)c2c(F)c(F)c(F)c(F)c2F)c1 0.06, CCCCNc1ccc2c3c(cccc13)C(=O)N(CCCC)C2=O 17.1, COc1ccc2nc(N/C(N)=N/C(=S)Nc3ccccc3)nc(C)c2c1 2.22, COC(=O)N/N=C\c1cc2c(cc1Br)OCO2 0.97, COC(=O)CCC(NC(=O)c1cc(C)oc1C)C(=O)OC (stereo not given) 0.79, CCCOC(=O)C1=C(C)NC2=C(C(=O)CCC2)C1c1cccc(OC)c1OC (stereo not given) -0.62, COCCNC(=O)c1onc(CSc2cccc(C)c2)c1C(=O)O 3.82, O=C(COc1ccc(Cl)cc1)NCc1nnc(SCC(=O)NC2CCCCC2)o1 3.28, CCN(CC)CCN1C(=O)c2oc3ccccc3c(=O)c2C1c1ccccc1 (stereo not given) 3.66, COc1ccc2c(OC)c3ccoc3nc2c1OC -0.53, O=Nc1c(O)n(Cc2ccc(Cl)cc2)c2ccccc12 3.05, CCC(=O)Nc1ccc(C(=O)OCC(=O)c2ccc(C)c([N+](=O)[O-])c2)cc1 3.37, O=C1CCCC(O)=C1C=NCCc1ccccc1 3.02, Cc1cc(N2C(=O)c3ccccc3C2=O)n(C)n1 3.77, COc1ccccc1N/C=C/c1onc(C)c1[N+](=O)[O-] 4.57, CCn1cc(C(=O)O)c(=O)c2cc(F)c(N3CCN(C)CC3)cc21 -0.61, CCN(CC)C(=O)c1sc2nc(-c3cccs3)cc(-c3cccs3)c2c1N 4.15, CCNc1ccc2noc3c2c1C(=O)c1ccccc1-3 4.91, Cc1cc(C)cc(-n2c(=O)c3sccc3n(CC(=O)NCc3ccco3)c2=O)c1 4.64, N#Cc1c(-c2ccco2)cc(C2CC2)nc1SCC(=O)c1ccccc1 5.22, CNC(=S)NNC(=O)c1oc2nc(-c3ccccc3)cc(-c3ccco3)c2c1N 3.41, CCOC(=O)C1=C(C)NC(=O)CC1c1cc2c(cc1[N+](=O)[O-])OCO2 (stereo not given) 3.01, Cc1nn(-c2c(Cl)cc(Cl)cc2Cl)c(=O)c2ccccc12 3.38, CCN(CC)c1ccc2cc(-c3nnc(-c4ccncc4)o3)c(=O)oc2c1 4.43, CCCCC1=CC2=C(c3ccco3)C(=O)C(C)(OC(=O)c3ccc(OC)cc3)C(=O)C2=CN1CC(C)C (stereo not given) 4.34, CN1CC=C2C(C#N)=C(N)C(C#N)(C#N)[C@H](c3ccoc3)[C@H]2C1 12.4, Cc1ccc(-n2c(O)c(/C=N/NC(=O)C3COc4ccccc4O3)c3ccccc3c2=O)cc1 (stereo not given) 3.14, O=c1[nH]c(CN2CCN(Cc3ccc4c(c3)OCO4)CC2)nc2sc3c(c12)CCC3 3.55, CC(C)C(C)(C#N)NC(=O)CSc1nnc(C(F)(F)F)n1C (stereo not given) 3.02, S=c1[nH]nc(-c2ccccc2)n1CC1CCCO1 (stereo not given) 3.06, CCN(CC)c1ccc(/C=C(\C#N)C(=O)c2ccc(Br)cc2)cc1 3.66, Cc1ccc(NS(=O)(=O)c2ccc(CCC(=O)O)cc2)cc1 1.37

z-score, active:
C/C(=N/Nc1nc(-c2ccccc2)cc(-c2ccccc2)n1)c1ccc(N)cc1 -3.67, Cc1cc(-c2ccccc2)cc(-c2ccccc2)[n+]1C -5.05, CCOc1ccccc1N=C1NC(=O)CS1 -6.97, O=C(CN1CCOCC1)Nc1nc(-c2ccc3c(c2)CCN3S(=O)(=O)c2ccccc2)cs1 -3.24, Cc1ccc(C(=O)COC(=O)CNC(=O)c2ccc(N3C(=O)c4ccccc4C3=O)cc2)cc1C -3.38, Cc1cc(NC(=O)c2cccc(S(=O)(=O)N3CCCCCC3)c2)n(-c2ccccn2)n1 -3.67, COc1cccc(/C=N/n2c(=O)[nH]c3ccccc32)c1OC -4.61, O=C(C1CCC1)N1CCc2cc(S(=O)(=O)NCc3cccnc3)ccc21 -3.56, Cc1ccc(C)c(N=Nc2ccc(O)c3ncccc23)c1 -4.77, Cc1ccc2[nH]c3c(c2c1)CN(C(=O)CN1CCN(Cc2ccc4c(c2)OCO4)CC1)CC3 -3.96, O=C(O)c1ccccc1-c1ccccc1C(=O)NNc1ccccc1 -3.66, CCOC(=O)c1cc(C#N)c(SCC(=O)c2cc(C#N)c(SC)nc2C)nc1C -4.9, O=S(=O)(c1ccc2oc3ccc(S(=O)(=O)N4CCCCC4)cc3c2c1)N1CCCCC1 -3.18, CCc1ccc(C(O)(c2ccccc2OC)C(CN2CCOCC2)c2ccccc2)cc1 (stereo not given) -3.08, CCOC(=O)c1ccc(NC(=O)C2CC2)cc1 -4.4, Cn1c(N)cc(=O)n(Cc2ccccc2)c1=O -5.18, Cc1ccn2c(-c3csc(NCc4ccco4)n3)c(C)nc2c1 -6.24, O=C(NCCCN1CCN(Cc2ccccc2)CC1)C1CCN(c2nnc(-n3cccc3)s2)CC1 -4.79, CNc1nc2c(c(=O)n(C)c(=O)n2C)n1Cc1ccccc1 -5.04, Cc1nccn1CCc1n[nH]c(=S)n1Cc1ccccc1 -4.01, COc1cccc(OCCOc2cccc(/C=N/n3cnnc3)c2)c1 -5.3, CC1CCCc2sc3nc(NCc4ccco4)n4ncnc4c3c21 (stereo not given) -3.54, O=c1cc(O)c2c(=O)n(-c3ccccc3)c3c(c2o1)CCCCCC3 -4.17, COC(=O)c1ccc(N2CCN(S(=O)(=O)c3ccc4ccccc4c3)CC2)c([N+](=O)[O-])c1 -4.04, Cn1nc(CC(=O)Nc2cccc3ncccc23)c2ccccc2c1=O -4.57, CC1CCC(C(C)C)C(OC(=O)C[n+]2cc(-c3ccc(Cl)cc3)n3c2CCCCC3)C1 (stereo not given) -4.3, Oc1c(C(c2ccccn2)N2CCCCC2)cc(Cl)c2cccnc12 (stereo not given) -5.13, COc1ccc(CC(=S)N2CCOCC2)cc1 -4.87, CCCn1c(CN2CCN(c3cccc(Cl)c3)CC2)nc2c1c(=O)n(C)c(=O)n2C -6.4, O=c1c2nnn(Cc3ccccc3)c2ncn1C/C=C/c1ccccc1 -5.83, O=C(/C=C/c1cccs1)N1CCOCC1 -5.7
